Measured values published in the supplement of paper PMC11417369.
Whole data set: some 25,000 sequences, median “ln(normalized median fluorescence intensity)” near 7.1, cut for the highest 2% near 10. The sample as a whole holds a higher share of the highest values than the screen did.

What follows are sequences tested on PfSIP2 AP2 domain 1 (GST-tagged) (assay: gcPBM binding intensity (ln(normalized median fluorescence intensity)); higher = stronger DNA binding).
Outline: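 Probes on an Agilent 4 × 180k array were primer-extended, double-stranded and 36 bp long, taken from intergenic genomic regions, with negative controls added. GST-tagged P. falciparum DNA-binding domains from E. coli, about 25 μg on average, were applied to the array for 1 h in 1× PBS containing 1% milk, 0.2 mg/ml BSA, 0.5% salmon testes DNA and 0.03% Triton X-100. Binding intensity, obtained after Alexa488 anti-GST antibody detection and a 488 nm scan, is the highest Masliner-normalised natural-log median intensity across replicate spots of either probe orientation.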
With “TGATTCTGTCATGGTGCACACCAGAACCATTATAAA [CACACA_site1965]” the “gcPBM binding intensity (ln)” value was 11.9.
ATAATGAACAAAGTAGTGCACTTTCCTTATCTTTTC was tested, and the “gcPBM binding intensity (ln)” value was 10.9.
“TACATAAACTTTATAACACACACTTATATATATATA [CACACA_site1106]” was tested, and the “gcPBM binding intensity (ln)” value was 9.34.
For “AATTTCTTTTTCGATATACACACTGTATGTGTCTAA [CACACA_site3975]”, the “gcPBM binding intensity (ln)” value was 6.94.
“AGAAAAATTCTAAGAACATGCAAAAAAATAAAAAAA [TGCATGCA_site293]” was tested, and the “gcPBM binding intensity (ln)” value was 6.84.
With “GGTATTTTCACATATAGTACACAAAAATAAAATAAA [XGTACX_site2139]” the “gcPBM binding intensity (ln)” value was 7.79.
With “TATTTTATCATTTGCACACGCACACCCACATAAAAA [CACACA_site354]” the “gcPBM binding intensity (ln)” value was 8.03.
“ATAATAAAAAAAAATGCACACATATATATATATATA [CACACA_site8766]” was tested, and the “gcPBM binding intensity (ln)” value was 9.29.
With GTATAGTACAAATAAGTGCATATAAAAGAAATACAG the “gcPBM binding intensity (ln)” value was 8.56.
In the case of “TACGCACAAAAATATACACACACACCGATATATTTA [CACACA_site9213]”, the “gcPBM binding intensity (ln)” value was 7.15.
“AAAAAAAAAAAAAAAGTGCATATATAAATATTGTAT [GTGCAC_site9459]” was tested, and the “gcPBM binding intensity (ln)” value was 9.58.
With “ATTTTTTTATTTTGTGCACACACATAAAAATATATA [CACACA_site762]” the “gcPBM binding intensity (ln)” value was 9.99.
With “AGGAGGATATTACACAGTACCCAGGAAATCTACGGA [XGTACX_site4878]” the “gcPBM binding intensity (ln)” value was 6.82.
With “ATAATTGTTTAAAGGTGTACAATACATATATTTTAA [XGTACX_site3648]” the “gcPBM binding intensity (ln)” value was 6.91.
With “TAATAATTAATTAATATAATATTTTTTCATAATTAT [XGTACX_negctrl_site602]” the “gcPBM binding intensity (ln)” value was 6.82.
With “CCTTTTTCTAATGGATGTACTTATTATATACATTAT [XGTACX_site281]” the “gcPBM binding intensity (ln)” value was 7.14.
With “ATGTTTTGTAAAATGATTAAATATTAAGATTCAATA [CACACA_negctrl_site1743]” the “gcPBM binding intensity (ln)” value was 6.7.
For “TGTAGAAATGGGTGCACACACATATATAATATATAT [CACACA_site2507]”, the “gcPBM binding intensity (ln)” value was 12.3.
For TATATTATATATATACTGCACTGTTTTACAAAATTA, the “gcPBM binding intensity (ln)” value was 8.44.
GCAAATCATGCTATGGTGCATATGTAAGATGAGCAT was tested, and the “gcPBM binding intensity (ln)” value was 10.6.
With “CTTTCTATATAAAATCGTACATATATAATATTATAT [XGTACX_site5807]” the “gcPBM binding intensity (ln)” value was 7.3.
With “TTTTTTTTTAATAAAATTATAATAAATATGAAATTA [XGTACX_negctrl_site369]” the “gcPBM binding intensity (ln)” value was 6.67.
“TTTTTTTTTTTTTTGGTGCACATAGAAATTCTAAAA [GTGCAC_site9809]” was tested, and the “gcPBM binding intensity (ln)” value was 11.3.
In the case of GTCTATATATTTTAGGTGCAACGTAAATGTAAAAAT, the “gcPBM binding intensity (ln)” value was 10.7.
In the case of “AAATTAAAGGCATAAAAGAAAATATTTAATAAAAAA [CACACA_negctrl_site1689]”, the “gcPBM binding intensity (ln)” value was 6.57.
For “TCTTTAAAAAAAAAAAAAAAAAATTCCAAATAAATA [TGCATGCA_negctrl_site538]”, the “gcPBM binding intensity (ln)” value was 6.72.
In the case of “CTGTATAAAACCAATGCATGTAAATATATTAATATA [TGCATGCA_site511]”, the “gcPBM binding intensity (ln)” value was 7.06.
With “AAATGTAATAATAAATGTACAAACATATATATGTAT [XGTACX_site8718]” the “gcPBM binding intensity (ln)” value was 6.94.
For “CCGTATATTTTATATAGTACTCATCATATATTTTTA [XGTACX_site5560]”, the “gcPBM binding intensity (ln)” value was 6.96.
“ATATGTTTTGTTTACGTGCACTGCTTTGTTTATATA [GTGCAC_site9622]” was tested, and the “gcPBM binding intensity (ln)” value was 9.56.
For AATATTTTATTTTGGGTGCAAAAGAATATTATTTCA, the “gcPBM binding intensity (ln)” value was 10.4.
With “ATTTTTTCATATTCTACACACGTGAACAAATGAGTC [CACACA_site5635]” the “gcPBM binding intensity (ln)” value was 7.21.
In the case of “AATTATATGAAATAAACACACATATGCAATATTGCA [CACACA_site6988]”, the “gcPBM binding intensity (ln)” value was 6.98.
In the case of “TATAAAACGGATGAACAACAAATCATATGGCACAAA [TGCATGCA_negctrl_site608]”, the “gcPBM binding intensity (ln)” value was 7.23.
In the case of “CGCGCCCAGAAACACACACACACACCGATATATATA [CACACA_site5250]”, the “gcPBM binding intensity (ln)” value was 7.62.
In the case of “AATCAAAGCCCACATACACACACATATATATATATA [CACACA_site7987]”, the “gcPBM binding intensity (ln)” value was 9.39.
For “AAATATAATAATAATTTAAGAATCTAATATTTTATA [CACACA_negctrl_site831]”, the “gcPBM binding intensity (ln)” value was 6.59.
With “ATATAAATTTAATACACACCCAAAAAAAAAAAAAAA [CACACA_site3750]” the “gcPBM binding intensity (ln)” value was 6.89.
For “TATATTTGAAATATATGTACTTATAATACAGTTTAA [XGTACX_site8039]”, the “gcPBM binding intensity (ln)” value was 6.94.
For “TAAAATATATAAAACTGTACATTTTAAAGGCACAAC [XGTACX_site8342]”, the “gcPBM binding intensity (ln)” value was 7.55.
In the case of “ATATATATTAATATTTGTACATAAAATTATTTCAAT [XGTACX_site5364]”, the “gcPBM binding intensity (ln)” value was 7.14.
For “CGGACATACATAGGAACATGCAAAATTTTTTATTTT [TGCATGCA_site575]”, the “gcPBM binding intensity (ln)” value was 6.78.
For “ACACATACACATTAGGTGCATATATTTCAATATTAC [GTGCAC_site9423]”, the “gcPBM binding intensity (ln)” value was 10.3.
For “TTACTATGTAAACACACATGCAATATATGTTAAGCC [TGCATGCA_site253]”, the “gcPBM binding intensity (ln)” value was 6.91.
“TATGGTATATACAACACACACACATATGTATATATA [CACACA_site927]” was tested, and the “gcPBM binding intensity (ln)” value was 7.14.
With “AAAATACACGCATACACACACACACCCACCCATATA [CACACA_site639]” the “gcPBM binding intensity (ln)” value was 7.14.
In the case of “GTGTATTTGGTGCGCACACACATGCAAAAAGAAATA [CACACA_site4768]”, the “gcPBM binding intensity (ln)” value was 11.6.
“AATAATTCATCATATGCACACACAATACCAAAATGT [CACACA_site7945]” was tested, and the “gcPBM binding intensity (ln)” value was 8.05.
“ATAATATTTAGGTGTGCACACAAACATACATATATA [CACACA_site9120]” was tested, and the “gcPBM binding intensity (ln)” value was 8.81.
With “GAAAATAAAATAAATGCATGTAAATTTAATGTAATG [TGCATGCA_site996]” the “gcPBM binding intensity (ln)” value was 6.87.
With “TGCTTATATATACGTGCACACATATATATAAGATAT [CACACA_site8516]” the “gcPBM binding intensity (ln)” value was 9.74.
“TATTAATATTTACACACATGCGCACACATAAATAAA [TGCATGCA_site609]” was tested, and the “gcPBM binding intensity (ln)” value was 9.31.
With “TACATGTATAATATAATACACACTATATAATATACA [CACACA_site2239]” the “gcPBM binding intensity (ln)” value was 6.92.
In the case of “TATTCAGGTCCAATGGTGCAATATATTTTTGTAATA [GTGCAC_site9607]”, the “gcPBM binding intensity (ln)” value was 10.5.
For “AATAAGTAACAAAATACACACATATAGGTAATTATA [CACACA_site6949]”, the “gcPBM binding intensity (ln)” value was 6.83.
In the case of AATATTTCTCATTTTGTGCACTGAAAAATGTAATAT, the “gcPBM binding intensity (ln)” value was 10.2.
With “TACATATATATTTGTTCACACACACCCAAAAAAAAA [CACACA_site8788]” the “gcPBM binding intensity (ln)” value was 7.01.
“ATATTTATTTTATAAAGTACTAAAAAATATATTATA [XGTACX_site8522]” was tested, and the “gcPBM binding intensity (ln)” value was 6.9.
